Results reported in PubChem BioAssay AID434958 (Southern Research Specialized Biocontainment Screening …, 2010).
Among all 1,200 compounds or so, about 400 (33%) were called active. These entries were drawn from the full list. Measured potencies and affinities stand elsewhere. A number with no mark means an inactive call. How the calls were made is not given here.

Assay: mammalian cell cytotoxicity, dose response, cytotoxicity control (AID 434958);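 further: cells exposed to compound for 72 hours before readout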
Details: cytotoxicity counter-screen; series mostly up to 40 µM; viability: at the top concentration

Compound | viability
COC(=O)c1c(NC(=O)c2ccc(C)cc2)csc1C | 94.8%
Cc1ccc(C)c(N2CCN(CC3CC=CCC3)CC2)c1 (stereo not drawn) | 97.1%
Cc1cc(Br)ccc1NC(=O)c1ccccc1-c1ccccc1 | 90.7%
O=C(COC(=O)C1CC1)NCc1ccccc1Cl | 109%
Cc1ccc(C2=N/C(=C\c3cccc(F)c3)C(=O)O2)cc1 | 93.8%
COC(=O)c1sc(-c2ccc(C(C)(C)C)cc2)cc1NC(=O)CCC(=O)O | 84.9%
O=C(COc1ccc(Cl)cc1)OCC(=O)N1CCCCCC1 | 99.3%
Cc1ccc(C)c(-n2c(-c3ccco3)n[nH]c2=S)c1 | 105%
O=C(NN1C(=O)c2cc(Br)ccc2NC1c1ccccc1Cl)c1ccncc1 (stereo not drawn) | 85.9%
CCOc1ccc(-c2nnc(-c3ccc(OC)cc3)o2)cc1 | 91.7%
COc1ccc2cc(C3=CCCCC3)ncc2c1 | 97.6%
COc1cccc(/C=C/c2[nH]c(=O)[nH]c(=O)c2[N+](=O)[O-])c1O | 108%
COc1ccc(-c2cc(C(N)=O)nc(N3CCCCCC3)n2)cc1 | 95.8%
N#Cc1cc2c(nc1SCC(=O)Nc1sc3c(c1C#N)CCC3)CCCC2 | 88.3%
COc1ccccc1C(=O)Nc1sc2c(c1C(=O)NCc1ccco1)CCCC2 | 84.7%
CC(C(=O)Nc1sc2c(c1C(=O)NCc1ccco1)CCCC2)N1C(=O)c2ccccc2C1=O (stereo not drawn) | 81.9%
O=C(Cn1cnc2sc3c(c2c1=O)CCCC3)NCC(=O)Nc1ccccc1F | 106%
O=c1oc(-c2cccs2)nc2sc3c(c12)CCCC3 | 96.4%
O=c1oc(-c2ccco2)nc2sc3c(c12)CCCCC3 | 98.2%
CCOc1nnnc2c1sc1nc(N3CCOCC3)c3c(c12)CCCC3 | 86.5%
Fc1ccc(C2Nc3cccc4cccc(c34)N2)cc1 | 87%

Compound | viability
CCC(CC)C(=O)Nc1ccc(Sc2ccc([N+](=O)[O-])cc2)cc1 | 85.5%
Cc1nc(S/C(=C\c2ccc(OCc3ccccc3Cl)cc2)C(=O)O)n[nH]1 | 86.2%
CCn1nnnc1SCC(=O)c1ccc(C)cc1C | 105%
CSc1ccccc1C(=O)Nc1ccc2c(c1)OCCO2 | 86.6%
O=C(NN=C1CCCC1)c1cccs1 | 97.9%
COc1ccc(/C=N/Nc2nc(-c3ccc(C)cc3)c(NC(C)=O)s2)cc1OC | 85.2%
CC(C)OCc1c(C(=O)Nc2nccs2)oc2ccccc12 | 84.7%
COc1ccc(-c2cc(C(F)F)nc(-n3nc(C)cc3C)n2)cc1 | 109%
Cc1onc(-c2c(Cl)cccc2Cl)c1/C(N)=N/OC(=O)C1CC1 | 104%
CCOc1ccc2cc(S(=O)(=O)N3CCCCC3)ccc2c1 | 90.6%
COc1cccc(-n2c([S-])c(C(=O)Nc3ccc(S(=O)(=O)N4CCOCC4)cc3)[n+]3cc(C(N)=O)ccc23)c1 | 93.7%
S=C(Nc1ccc(Cl)cc1)c1nc2ccccc2s1 | 98.3%
COc1ccc(NC(=O)CSc2nncn2C)c([N+](=O)[O-])c1 | 97%
O=C(/C=C/c1ccccc1)NC1CC2CCC1C2 (stereo not drawn) | 103%
CC1(c2ccc([N+](=O)[O-])cc2)NC(=O)N(CC(=O)c2ccc3c(c2)OCO3)C1=O (stereo not drawn) | 96.8%
O=C(CSc1n[nH]c(=O)n1C1CC1)c1ccc2c(c1)OCCO2 | 94.2%
O=S(=O)(Nc1ccccc1)c1ccc2c(c1)CCO2 | 93.8%
Cc1ccc(-c2nc3[nH]c(=O)cc(NC(=O)C(C)C)n3n2)cc1 | 112%
COCCNC(=S)N/N=C(\C)c1cccc(OC)c1 | 94.5%
CCOCC(=O)Nc1ccc(F)c(F)c1 | 98.5%
O=C(CC12CC3CC(CC(C3)C1)C2)NCc1ccc(F)cc1 | 94%

Compound | viability
O=c1c2c(nc3n1CCCCC3)sc1c(O)c(Br)ccc12 | 89.9%
COc1ccc(-c2csc(/C=C/c3ccc4c(c3)OCO4)n2)cc1OC | 103%
COc1cc(NC(=O)c2ccc(Cl)cc2)c(OC)cc1NC(=O)CN1CCOCC1 | 94.5%
CN(C)S(=O)(=O)c1ccc(NC(=O)c2cc3ccccc3o2)cc1 | 94.6%
Cc1ccccc1NC(=O)c1ccc(CN(c2ccccc2)S(=O)(=O)c2ccccc2)cc1 | 86.9%
CNC(=O)Nc1cccc(-c2cc(-c3c(Cl)cccc3Cl)no2)c1 | 84.4%
O=c1oc(-c2ccccc2)nc2sc3c(c12)CCC3 | 96.8%
C=CCn1cc(C(=O)NCCCOC)c(=O)c2cc(S(=O)(=O)N(CC)CC)ccc21 | 90.7%
CC(OC(=O)c1ccc([N+](=O)[O-])o1)C(=O)NC1CCCCC1C (stereo not drawn) | 90.8%
C#CCOc1c(Cl)cc(/C=N/NC(N)=S)cc1OCC | 96.7%
BrC(=C\c1ccccc1)/C=N/N1CCN(c2ccccn2)CC1 | 104%
Cc1ccc(C(=O)N2CCC3(CC2)Oc2ccc(F)cc2C(=O)C32CC(c3cccnc3)=NO2)s1 (stereo not drawn) | 98.1%
O=C(Nc1c2c(nc3ccccc13)CCCC2)c1ccccc1F | 108%
COc1ccc(C(=O)Nc2ccc3nc(N4CCCCC4)cc(C)c3c2)c(OC)c1 | 94.4%
COc1ccc(-c2sc3cc(OC)c(OC)cc3c2C#CCCO)cc1 | 89.1%
CCN(CC(=O)Nc1ccccc1OC)C(=O)c1cc(S(=O)(=O)N2CCCCCC2)ccc1OC | 95.8%
C/C(=N\NC(=S)NCc1ccccc1)c1cccc(Br)c1 | 95.1%
O=C(Cc1cccc2ccccc12)N/N=C/c1ccc(O)c([N+](=O)[O-])c1 | 99.7%
O=C(COc1cccc2cccnc12)N/N=C/c1ccc(O)cc1 | 95.2%
CN(C)c1ccc(S(=O)(=O)NCC(=O)OCC(=O)Nc2cccc(Cl)c2)cc1[N+](=O)[O-] | 96.4%
O=C(NCc1nc2ncc(Br)cc2[nH]1)c1ccccc1 | 94.1%
